Measured values taken from PubChem BioAssay (EPA / NIEHS).
Results filed as inconclusive are left out. Activity calls are given as the source filed them. The calls were made as follows, unless noted: active = hit-call score of the fitted dose curve at least 0.9, where 1 is the maximum; inconclusive = response in the unintended direction; inactive = score below 0.9.

Columns and labels:
[1] = read-out: Glyceraldehyde-3-phosphate dehydrogenase (Homo sapiens) (UniProt P04406); experiment: CLD_GAPDH_6hr: CellzDirect (CLD) Gene Expression Assay for Baseline Control (Glyceraldehyde 3-phosphate dehydrogenase) at 6 hours (AID 2283681);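 also: active means increased signal relative to DMSO vehicle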
Outline: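 Primary human hepatocytes from two donor preparations, dosed at multiple concentrations with 0.2% DMSO vehicle; GAPDH mRNA measured 6 h after dosing by chemiluminescent quantitative nuclease protection assay (qNPA) on denatured lysates. Serves as background control; cytotoxicity annotated by morphology.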

[2] = read-out: HMG-CoA synthase (HMGCS2), HMGCS2 (gene 3158); experiment: CLD_HMGCS2_6hr: CellzDirect (CLD) Gene Expression Assay for HMG-CoA synthase (HMGCS2) at 6 hours (AID 2283682);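 also: actives raise HMGCS2 transcript above the 0.2% DMSO vehicle baseline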
Outline: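 Primary human hepatocytes dosed daily with fresh chemical, 0.2% DMSO vehicle; HMGCS2 mRNA measured at 6 h by qNPA chemiluminescence. Gain of signal fitted against DMSO; cytotoxicity flagged from phase-contrast morphology.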

[3] = read-out: xenobiotic metabolism (CYP1A2), CYP1A2 (gene 1544); experiment: CLD_CYP1A2_24hr: CellzDirect (CLD) Gene Expression Assay for xenobiotic metabolism (CYP1A2) at 24 hours (AID 2283683)
Outline: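 Primary human hepatocytes from two donor preparations dosed daily with multiple concentrations of chemical, 0.2% DMSO vehicle. CYP1A2 mRNA at 24 h quantified by qNPA chemiluminescence; gain of signal analyzed relative to DMSO. Cytotoxicity flagged by phase-contrast morphology.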

[4] = read-out: Cytochrome P450 2C19 (Homo sapiens) (UniProt P33261); experiment: CLD_CYP2C19_24hr: CellzDirect (CLD) Gene Expression Assay for xenobiotic metabolism (CYP2C19) at 24 hours (AID 2283687);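 also: activity means mRNA induction above DMSO vehicle baseline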
Outline: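 Primary human hepatocytes (two donor preparations) dosed daily with fresh test chemical in 0.2% DMSO vehicle; CYP2C19 mRNA induction measured at 24 h by quantitative nuclease protection assay with chemiluminescence, fitted for gain of signal versus DMSO.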

[5] = read-out: Cytochrome P450 3A4 (Homo sapiens) (UniProt P08684); experiment: CLD_CYP3A4_24hr: CellzDirect (CLD) Gene Expression Assay for xenobiotic metabolism (CYP3A4) at 24 hours (AID 2283689)
Outline: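 Primary human hepatocytes from two donors dosed daily with fresh compound for two days, 0.2% DMSO vehicle. CYP3A4 mRNA at 24 hr by qNPA chemiluminescence; gain-of-signal fit versus DMSO, cytotoxicity flagged by morphology.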

[6] = read-out: organic anion transporter (SLCO1B1), SLCO1B1 (gene 10599); experiment: CLD_SLCO1B1_24hr: CellzDirect (CLD) Gene Expression Assay for organic anion transporter (SLCO1B1) at 24 hours (AID 2283690)
Outline: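 Primary human hepatocytes (two donor preparations) dosed daily for two days with chemicals at multiple concentrations, 0.2% DMSO vehicle. SLCO1B1 mRNA at 24 h measured by qNPA chemiluminescence; induction fitted relative to DMSO.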

[7] = read-out: HMG-CoA synthase (HMGCS2), HMGCS2 (gene 3158); experiment: CLD_HMGCS2_24hr: CellzDirect (CLD) Gene Expression Assay for HMG-CoA synthase (HMGCS2) at 24 hours (AID 2283691)
Outline: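 Primary human hepatocytes from two donor preparations, dosed daily with fresh solutions; vehicle 0.2% DMSO, 24 h harvest. HMGCS2 mRNA quantified by qNPA with S1 nuclease digestion and chemiluminescence; gain fitted versus DMSO, cytotoxicity annotated by morphology.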

[8] = read-out: Broad substrate specificity ATP-binding cassette transporter ABCG2 (Homo sapiens) (UniProt Q9UNQ0); experiment: CLD_ABCG2_48hr: CellzDirect (CLD) Gene Expression Assay for ABC Transporter (ABCG2) at 48 hours (AID 2283704)
Outline: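 Primary human hepatocytes from two donors, dosed daily for 2 days, 0.2% DMSO vehicle, several concentrations. ABCG2 mRNA at 48 h by qNPA chemiluminescence, gain fitted versus DMSO; cytotoxicity flagged by morphology.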

[9] = read-out: xenobiotic metabolism (CYP1A1), CYP1A1 (gene 1543); experiment: CLD_CYP1A1_48hr: CellzDirect (CLD) Gene Expression Assay for xenobiotic metabolism (CYP1A1) at 48 hours (AID 2283705)
Outline: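 Primary human hepatocytes from two donors dosed daily for two days at multiple concentrations, 0.2% DMSO vehicle; CYP1A1 mRNA induction at 48 h by qNPA chemiluminescence. Cytotoxicity noted by phase-contrast morphology.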

[10] = read-out: Glyceraldehyde-3-phosphate dehydrogenase (Homo sapiens) (UniProt P04406); experiment: CLD_GAPDH_48hr: CellzDirect (CLD) Gene Expression Assay for Baseline Control (Glyceraldehyde 3-phosphate dehydrogenase) at 48 hours (AID 2283706);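 also: active means higher GAPDH mRNA than DMSO vehicle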
Outline: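 Primary human hepatocytes dosed daily for two days with fresh chemical at multiple concentrations, 0.2% DMSO vehicle; GAPDH mRNA measured at 48 h by quantitative nuclease protection assay with chemiluminescence, fitted upward relative to DMSO as background control.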

[11] = read-out: alkyl and aryl transferase (GSTA2), GSTA2 (gene 2939); experiment: CLD_GSTA2_48hr: CellzDirect (CLD) Gene Expression Assay for alkyl and aryl transferase (GSTA2) at 48 hours (AID 2283708);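 also: active means mRNA induction above DMSO vehicle baseline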
Outline: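 Primary human hepatocytes dosed daily for two days (0.2% DMSO vehicle), harvested at 48 h. GSTA2 mRNA induction measured by quantitative nuclease protection assay with chemiluminescent imaging, fitted for gain of signal relative to DMSO.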

[12] = read-out: Cytochrome P450 2C9 (Homo sapiens) (UniProt P11712); experiment: CLD_CYP2C9_24hr: CellzDirect (CLD) Gene Expression Assay for xenobiotic metabolism (CYP2C9) at 24 hours (AID 2283688)
Outline: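 Primary human hepatocytes from two donor preparations, dosed daily for two days at multiple concentrations; vehicle 0.2% DMSO. CYP2C9 mRNA induction at 24 h measured by qNPA chemiluminescence relative to DMSO; cytotoxicity annotated from morphology.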

[13] = read-out: Glyceraldehyde-3-phosphate dehydrogenase (Homo sapiens) (UniProt P04406); experiment: CLD_GAPDH_24hr: CellzDirect (CLD) Gene Expression Assay for Baseline Control (Glyceraldehyde 3-phosphate dehydrogenase) at 24 hours (AID 2283692)
Outline: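 Primary human hepatocytes (two donor preparations) dosed daily for two days, 0.2% DMSO vehicle; GAPDH mRNA measured at 24 h by qNPA chemiluminescence as a background control, gain-of-signal fitted against DMSO.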

[14] = read-out: organic anion transporter (SLCO1B1), SLCO1B1 (gene 10599); experiment: CLD_SLCO1B1_48hr: CellzDirect (CLD) Gene Expression Assay for organic anion transporter (SLCO1B1) at 48 hours (AID 2283707)
Outline: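 Primary human hepatocytes from two donor preparations dosed daily for two days with multiple concentrations, 0.2% DMSO vehicle. SLCO1B1 mRNA at 48 h by quantitative nuclease protection assay, chemiluminescence; gain-of-signal fitted versus DMSO.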

[15] = read-out: Cytochrome P450 3A4 (Homo sapiens) (UniProt P08684); experiment: CLD_CYP3A4_48hr: CellzDirect (CLD) Gene Expression Assay for xenobiotic metabolism (CYP3A4) at 48 hours (AID 2283698)
Outline: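 Primary human hepatocytes from two donor preparations dosed daily for two days with multiple chemical concentrations, 0.2% DMSO vehicle. CYP3A4 mRNA at 48 h by quantitative nuclease protection assay, chemiluminescence, positive fit versus DMSO; cytotoxicity flagged morphologically.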

[16] = read-out: Cytochrome P450 2C9 (Homo sapiens) (UniProt P11712); experiment: CLD_CYP2C9_48hr: CellzDirect (CLD) Gene Expression Assay for xenobiotic metabolism (CYP2C9) at 48 hours (AID 2283701; active = hit-call score of the fitted dose curve at least 0.9, where 1 is the maximum; inactive = score below 0.9)
Outline: (§1)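 Primary human hepatocytes (two donor preparations) dosed daily for two days with test chemicals, 0.2% DMSO vehicle; harvested at 48 h. mRNA induction quantified by qNPA chemiluminescence, fitted for gain of signal against DMSO baseline; cytotoxicity annotated from phase-contrast morphology.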

[17] = read-out: glucuronosyltransferase (UGT1A1), UGT1A1 (gene 54658); experiment: CLD_UGT1A1_24hr: CellzDirect (CLD) Gene Expression Assay for glucuronosyltransferase (UGT1A1) at 24 hours (AID 2283696)
Outline: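 Primary human hepatocytes from two donor preparations were dosed (0.2% DMSO vehicle) and harvested at 24 h; UGT1A1 mRNA induction was quantified by chemiluminescent qNPA, fitted as gain relative to DMSO.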

[18] = read-out: xenobiotic metabolism (CYP2C9), CYP2C9 (gene 1559); experiment: CLD_CYP2C9_48hr: CellzDirect (CLD) Gene Expression Assay for xenobiotic metabolism (CYP1A2) at 48 hours (AID 2283701)
Outline: as §1

[19] = read-out: xenobiotic metabolism (CYP1A2), CYP1A2 (gene 1544); experiment: CLD_CYP1A2_48hr: CellzDirect (CLD) Gene Expression Assay for xenobiotic metabolism (CYP1A2) at 48 hours (AID 2283703)
Outline: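 Primary human hepatocytes from two donor preparations were dosed daily for two days at multiple concentrations in 0.2% DMSO vehicle. CYP1A2 mRNA was measured at 48 hours by chemiluminescent quantitative nuclease protection assay, with gain of signal fitted versus DMSO and cytotoxicity annotated from morphology.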

Measured: AC50

Sequence of Cytochrome P450 2C19 (Homo sapiens) (P33261 whole entry, looked up): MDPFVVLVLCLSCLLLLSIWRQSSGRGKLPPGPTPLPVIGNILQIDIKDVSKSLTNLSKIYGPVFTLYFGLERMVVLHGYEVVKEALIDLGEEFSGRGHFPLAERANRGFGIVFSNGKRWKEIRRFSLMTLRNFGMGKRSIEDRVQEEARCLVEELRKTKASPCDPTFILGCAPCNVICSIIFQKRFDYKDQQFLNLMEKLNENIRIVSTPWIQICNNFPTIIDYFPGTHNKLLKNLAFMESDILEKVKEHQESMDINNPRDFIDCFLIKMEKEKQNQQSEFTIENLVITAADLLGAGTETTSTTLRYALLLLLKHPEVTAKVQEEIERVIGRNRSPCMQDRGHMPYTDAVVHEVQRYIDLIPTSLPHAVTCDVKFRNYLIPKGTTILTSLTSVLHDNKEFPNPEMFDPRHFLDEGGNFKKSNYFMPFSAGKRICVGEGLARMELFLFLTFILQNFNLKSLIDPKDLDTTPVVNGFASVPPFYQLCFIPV
Sequence of Broad substrate specificity ATP-binding cassette transporter ABCG2 (Homo sapiens) (Q9UNQ0 whole entry, looked up): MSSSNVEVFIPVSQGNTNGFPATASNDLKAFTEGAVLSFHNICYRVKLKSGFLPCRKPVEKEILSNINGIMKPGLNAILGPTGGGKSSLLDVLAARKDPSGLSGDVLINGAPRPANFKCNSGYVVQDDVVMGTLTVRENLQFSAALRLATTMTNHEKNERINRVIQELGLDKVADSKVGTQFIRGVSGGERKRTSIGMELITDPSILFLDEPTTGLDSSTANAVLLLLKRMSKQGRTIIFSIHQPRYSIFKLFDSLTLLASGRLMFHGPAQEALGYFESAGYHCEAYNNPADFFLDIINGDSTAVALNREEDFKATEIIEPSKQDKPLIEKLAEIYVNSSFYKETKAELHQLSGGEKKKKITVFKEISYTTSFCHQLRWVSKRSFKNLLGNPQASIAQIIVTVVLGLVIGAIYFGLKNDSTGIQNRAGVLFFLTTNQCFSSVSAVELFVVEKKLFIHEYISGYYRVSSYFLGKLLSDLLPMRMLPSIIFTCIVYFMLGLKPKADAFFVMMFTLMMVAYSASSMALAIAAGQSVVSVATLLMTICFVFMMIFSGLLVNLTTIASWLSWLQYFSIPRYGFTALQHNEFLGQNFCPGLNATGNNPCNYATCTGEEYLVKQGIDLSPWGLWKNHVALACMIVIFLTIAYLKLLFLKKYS
Sequence of Cytochrome P450 3A4 (Homo sapiens) (P08684 whole entry, looked up): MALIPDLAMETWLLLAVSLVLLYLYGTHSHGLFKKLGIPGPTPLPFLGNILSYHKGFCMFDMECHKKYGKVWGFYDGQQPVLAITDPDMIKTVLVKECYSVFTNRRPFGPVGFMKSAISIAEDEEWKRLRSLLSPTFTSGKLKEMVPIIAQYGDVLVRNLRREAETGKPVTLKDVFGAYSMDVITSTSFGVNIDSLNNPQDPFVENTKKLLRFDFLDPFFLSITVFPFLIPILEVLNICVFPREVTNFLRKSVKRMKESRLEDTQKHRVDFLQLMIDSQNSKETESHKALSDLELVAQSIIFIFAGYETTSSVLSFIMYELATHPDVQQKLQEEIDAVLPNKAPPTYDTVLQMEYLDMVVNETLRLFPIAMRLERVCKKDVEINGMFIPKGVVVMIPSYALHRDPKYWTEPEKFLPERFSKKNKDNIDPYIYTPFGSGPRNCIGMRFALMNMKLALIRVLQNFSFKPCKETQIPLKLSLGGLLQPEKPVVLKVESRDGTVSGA
Sequence of Glyceraldehyde-3-phosphate dehydrogenase (Homo sapiens) (P04406 whole entry, looked up): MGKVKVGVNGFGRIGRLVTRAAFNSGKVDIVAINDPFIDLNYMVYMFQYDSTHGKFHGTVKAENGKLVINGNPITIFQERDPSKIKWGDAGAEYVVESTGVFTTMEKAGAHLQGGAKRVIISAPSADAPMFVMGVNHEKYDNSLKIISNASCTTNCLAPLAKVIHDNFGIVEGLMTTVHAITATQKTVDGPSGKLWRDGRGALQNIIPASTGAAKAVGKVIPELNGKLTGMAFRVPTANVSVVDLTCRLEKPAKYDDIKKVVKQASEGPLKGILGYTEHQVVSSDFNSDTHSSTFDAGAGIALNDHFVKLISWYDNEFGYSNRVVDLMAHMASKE

CCOC(=O)C(C)Oc1ccc(Oc2nc3ccc(Cl)cc3o2)cc1 (stereo not given)
not listed: [12] | [13] | [14] | [15] | [16] | [17] | [18] | [19]
inactive: all other assays above

CCCOC(=O)c1ccc(C(=O)OCCC)nc1
inactive: [1] | [2] | [4] | [12] | [7] | [13] | [10] | [14]

O=C(O)C1(C(=O)Nc2ccc(Cl)cc2Cl)CC1
active: [3] 20 µM | [7] 34.9 µM
inactive: [1] | [2] | [5] | [15] | [9] | [10]

CC1(C)C(C=C(Cl)Cl)C1C(=O)OCc1cccc(Oc2ccccc2)c1 (stereo not given)
not listed: [7] | [14] | [17] | [18] | [19]
inactive: all other assays above

COC(=O)c1ccc(I)cc1S(=O)(=O)NC(=O)Nc1nc(C)nc(OC)n1
active: [9] 20 µM
inactive: [1] | [2] | [3] | [4] | [6] | [16] | [8] | [10]

CC(C)(c1ccc(O)cc1)c1ccc(O)cc1
not listed: [3] | [6] | [13] | [15] | [17] | [18] | [19]
inactive: all other assays above

CCOC(=O)C(C)Oc1ccc(Oc2cnc3cc(Cl)ccc3n2)cc1 (stereo not given)
inactive: [17]

COC(=O)CSc1cc(N=c2sc(=O)n3n2CCCC3)c(F)cc1Cl
inactive: [19]
active: [18] 9.13 µM
